In PubChem BioAssay (NCATS):
Where “and” joins values, the source holds several entries; their conditions need not be identical. Identical values can stand only once. Inconclusive results are not listed. Entries that show only a call come without a potency. Some compounds were tested as several samples or in several runs, with calls that do not always agree. Calls of active or inactive are those of the source. Calls follow the shape of the dose curve; as a rule, active = well fitted curve in the direction sought with a large enough effect; inconclusive = small, poorly fitted or top-dose-only effect, or another doubt; inactive = no such curve, though single readings can be large; an effect the other way counts as inactive or inconclusive.

Legend:
[1] = P-glycoprotein substrates identified in KB-8-5-11 adenocarcinoma cell line, qHTS therapeutic library screen (AID 1346987); also: nearly all actives have a fitted effect of over 65% in size; also: potency is read from the fitted curve at half-maximal effect
How it was run: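 KB-8-5-11, a colchicine-selected P-gp-overexpressing KB-3-1 subline, was grown without colchicine for the assay. Cells were seeded at 500 cells/well, dosed in concentration-response and incubated 72 h at 37 degree C, 5% CO2. Viability was read by CellTiter-Glo luminescence.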

[2] = NS1 protein of Zika virus - qHTS assay to identify small molecule inhibitors in human HEK 293 cells (AID 1347053); also: nearly all actives have a fitted effect of over 55% in size; also: potency is read from the fitted curve at half-maximal effect
How it was run: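 HEK 293; 20 h pre-culture, 37 C/5% CO2; cpd 1 h pre-infection; ZIKV MR766, MOI = 0.5, 24 h, 37 C; TR-FRET NS1 readout (two anti-NS1 Abs); norm. to no-virus vs infected.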

[3] = qHTS of pediatric cancer cell lines to identify multiple opportunities for drug repurposing: Primary screen for TC32 cells (AID 1347089); also: nearly all actives have a fitted effect of over 60% in size
How it was run: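 Luminescent ATP read-out (CellTiter-Glo) of metabolically active TC32 cells after 48 h exposure. Concentration-response curves came from 11-point (MIPE, 0.78 nM–46 µM) or 8-point (NPC, 0.59 nM–46 µM) primary titrations; follow-up used 11 points.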

[4] = qHTS of pediatric cancer cell lines to identify multiple opportunities for drug repurposing: Primary screen for DAOY cells (AID 1347090); also: nearly all actives have a fitted effect of over 55% in size; also: potency is read from the fitted curve at half-maximal effect
How it was run: (§1)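 Cell viability, CellTiter-Glo luminescence; 500-1,000 cells/well, 8- or 11-point titration, 48 h compound exposure at 37 degrees C, 5% CO2. Controls: DMSO neutral, bortezomib 2.3 µM final as positive.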

[5] = qHTS of pediatric cancer cell lines to identify multiple opportunities for drug repurposing: Primary screen for SJ-GBM2 cells (AID 1347091); also: potency is read from the fitted curve at half-maximal effect
How it was run: as §1

[6] = qHTS of pediatric cancer cell lines to identify multiple opportunities for drug repurposing: Primary screen for BT-37 cells (AID 1347094); also: potency is read from the fitted curve at half-maximal effect
How it was run: (§2)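 Quantitative HTS format: each compound titrated (MIPE 11 points from 0.78 nM, NPC 8 points from 0.59 nM) onto cells plated 5 hours earlier. After 48 h at 37 degrees C, CellTiter-Glo luminescence was recorded.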

[7] = qHTS of pediatric cancer cell lines to identify multiple opportunities for drug repurposing: Primary screen for NB-EBc1 cells (AID 1347095); also: potency is read from the fitted curve at half-maximal effect
How it was run: as §2

[8] = qHTS of pediatric cancer cell lines to identify multiple opportunities for drug repurposing: Primary screen for U-2 OS cells (AID 1347096); also: nearly all actives have a fitted effect of over 50% in size; also: potency is read from the fitted curve at half-maximal effect
How it was run: (§3)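 Cells (500-1,000/well) rested 5 h, then received compounds for 48 h; metabolically active cells were measured by CellTiter-Glo luminescence. Final concentrations spanned up to 46 µM (MIPE, 11-point) or 0.59 nM-46 µM (NPC, 8-point) in primary screens, 11-point in follow-ups.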

[9] = qHTS of pediatric cancer cell lines to identify multiple opportunities for drug repurposing: Primary screen for Saos-2 cells (AID 1347097); also: nearly all actives have a fitted effect of over 40% in size; also: potency is read from the fitted curve at half-maximal effect
How it was run: as §2

[10] = qHTS of pediatric cancer cell lines to identify multiple opportunities for drug repurposing: Primary screen for SK-N-MC cells (AID 1347093); also: potency is read from the fitted curve at half-maximal effect
How it was run: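 Metabolically active cells were quantified by ATP-dependent luminescence (CellTiter-Glo, 15 min at room temperature) following 48 h treatment. Cells had been plated at 500-1,000 per well and settled for 5 h beforehand.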

[11] = qHTS of pediatric cancer cell lines to identify multiple opportunities for drug repurposing: Primary screen for SK-N-SH cells (AID 1347098); also: nearly all actives have a fitted effect of over 65% in size; also: potency is read from the fitted curve at half-maximal effect
How it was run: as §3

[12] = qHTS of pediatric cancer cell lines to identify multiple opportunities for drug repurposing: Primary screen for NB1643 cells (AID 1347099); also: nearly all actives have a fitted effect of over 50% in size; also: potency is read from the fitted curve at half-maximal effect
How it was run: as §2

[13] = qHTS of pediatric cancer cell lines to identify multiple opportunities for drug repurposing: Primary screen for A673 cells (AID 1347092); also: nearly all actives have a fitted effect of over 45% in size; also: potency is read from the fitted curve at half-maximal effect
How it was run: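 Cell viability of A673 measured by CellTiter-Glo ATP luminescence after 48 hours compound exposure. Dilution series spanned 0.78 nM to 46 µM (MIPE, 11-point) or 0.59 nM to 46 µM (NPC, 8-point); bortezomib 2.3 uM positive control.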

Compound | Potency [1] | Potency [2] | Potency [3] | Potency [4] | Potency [5] | Potency [6] | Potency [7] | Potency [8] | Potency [9] | Potency [10] | Potency [11] | Potency [12] | Potency [13]
COc1cnc(NS(=O)(=O)c2ccc(N)cc2)nc1 | inactive | inactive | inactive | inactive | inactive | inactive | inactive | inactive | inactive | – | – | – | –
CC[C@H](C)C(=O)O[C@H]1C[C@@H](C)C=C2C=C[C@H](C)[C@H](CC[C@@H]3C[C@@H](O)CC(=O)O3)[C@H]21 | 18.7 µM (active) | inactive | inactive | 8.41 µM (active) and 9.35 µM (active) | 9.44 µM (active) and 13.2 µM (active) | – | – | inactive | 5.9 µM (active) | inactive | 4.86 µM (active) and 19.2 µM (active) | inactive | –
COc1ccc2c(c1)c(CC(=O)OCC(=O)O)c(C)n2C(=O)c1ccc(Cl)cc1 | inactive | inactive | inactive | inactive | inactive | inactive | inactive | inactive | inactive | – | inactive | inactive | inactive
S=P(N1CC1)(N1CC1)N1CC1 | inactive | inactive | inactive | inactive | inactive | – | 1.05 µM (active) | inactive | – | 3.72 µM (active) | inactive | 0.0935 µM (active) | 23.5 µM (active)
CC(C)(C)NC(=O)[C@H]1CC[C@H]2[C@@H]3CC[C@H]4NC(=O)C=C[C@]4(C)[C@H]3CC[C@]12C | inactive | inactive | inactive | – | 14.8 µM (active) | – | – | inactive | 14.8 µM (active) | – | – | – | –
CCC(=O)O[C@]1(C(=O)SCF)[C@H](C)C[C@H]2[C@@H]3C[C@H](F)C4=CC(=O)C=C[C@]4(C)[C@@]3(F)[C@@H](O)C[C@@]21C | inactive | inactive | inactive | – | inactive | inactive | inactive | inactive | – | inactive | – | inactive | –
CCc1cc(C(N)=S)ccn1 | inactive | inactive | – | inactive | inactive | inactive | inactive | inactive | inactive | inactive | inactive | inactive | inactive
CCCc1cc(C(N)=S)ccn1 | inactive | inactive | – | inactive | inactive | inactive | inactive | inactive | inactive | inactive | inactive | inactive | –
N[C@@H](C(=O)N[C@@H]1C(=O)N2C(C(=O)O)=C(Cl)CS[C@H]12)c1ccccc1 | inactive | inactive | inactive | – | inactive | inactive | inactive | inactive | inactive | inactive | inactive | inactive | inactive
COC(=O)Nc1nc2ccc(S(=O)c3ccccc3)cc2[nH]1 (centres undefined) | 10.5 µM (active) | inactive | – | 841 nM (active) and 14.8 µM (active) | 596 nM (active) and 14.8 µM (active) | 1.55 µM (active) | 473 nM (active) and 8.33 µM (active) | – | 8.33 µM (active) | 376 nM (active) and 8.33 µM (active) | 1.54 µM (active) and 19.2 µM (active) | – | –
CC1=CC(=O)c2ccccc2C1=O | inactive | inactive | – | inactive | 23.5 µM (active) | inactive | 7.43 µM (active) | inactive | 18.7 µM (active) | 21.1 µM (active) and 148 nM (active) | 21.7 µM (active) | 16.6 µM (active) | –
C[C@]12C=CC(=O)C=C1CC[C@@H]1[C@@H]2C(=O)C[C@@]2(C)[C@H]1CC[C@]2(O)C(=O)CO | inactive | inactive | – | inactive | inactive | inactive | inactive | inactive | inactive | inactive | inactive | inactive | –
O=C(O)c1cc(=O)[nH]c(=O)[nH]1 | inactive | inactive | – | inactive | inactive | inactive | inactive | inactive | inactive | inactive | – | inactive | –
O=C(O)CSCC(=O)NC1CCSC1=O (centres undefined) | inactive | inactive | inactive | – | inactive | inactive | inactive | inactive | inactive | inactive | inactive | inactive | –
CC(C)OC(=O)OCOP(=O)(CO[C@H](C)Cn1cnc2c(N)ncnc21)OCOC(=O)OC(C)C | inactive | inactive | – | inactive | inactive | inactive | inactive | inactive | inactive | 11.8 µM (active) and 15 µM (active) | – | inactive | inactive
O=S(=O)(O)CCS | inactive | inactive | inactive | – | inactive | inactive | inactive | inactive | inactive | – | inactive | – | inactive
CNC(=O)c1cc(Oc2ccc(NC(=O)Nc3ccc(Cl)c(C(F)(F)F)c3)cc2)ccn1 | 11.8 µM (active) and 8.2 µM (active) and 6.51 µM (active) | inactive | – | 11.8 µM (active) | 8.33 µM (active) | 21.7 µM (active) | 5.26 µM (active) | 18.7 µM (active) | 18.7 µM (active) | 3.32 µM (active) | 19.2 µM (active) and 15.4 µM (active) | 4.69 µM (active) | 2.96 µM (active)
COc1c(N2CCNC(C)C2)c(F)cc2c(=O)c(C(=O)O)cn(C3CC3)c12 (centres undefined) | inactive | inactive | inactive | – | inactive | inactive | inactive | inactive | inactive | inactive | inactive | inactive | inactive

Compound | Potency [1] | Potency [2] | Potency [3] | Potency [4] | Potency [5] | Potency [6] | Potency [7] | Potency [8] | Potency [9] | Potency [10] | Potency [11] | Potency [12] | Potency [13]
COc1cc2c(Nc3ccc(Br)cc3F)ncnc2cc1OCC1CCN(C)CC1 | inactive | inactive | inactive | – | inactive | – | inactive | inactive | inactive | – | – | – | –
NC1(c2ccc(-c3nc4ccn5c(=O)[nH]nc5c4cc3-c3ccccc3)cc2)CCC1 | 11.6 µM (active) | 9.35 µM (active) | – | 18.7 µM (active) | 5.26 µM (active) and 13.3 µM (active) | 6.85 µM (active) | 2.35 µM (active) and 11.9 µM (active) | inactive | 10.5 µM (active) | 332 nM (active) and 266 nM (active) | 19.2 µM (active) and 17.2 µM (active) | – | –
Nc1nc(N)nc(-c2cc(Cl)ccc2Cl)n1 | inactive | inactive | – | inactive | inactive | inactive | inactive | inactive | inactive | inactive | inactive | inactive | inactive
CN(Cc1cc(Br)cc(Br)c1N)C1CCCCC1 | inactive | inactive | inactive | – | inactive | inactive | – | inactive | – | – | inactive | inactive | inactive
COc1cccc(N(C)C(=S)Oc2ccc3c(c2)CCCC3)n1 | inactive | inactive and 18.7 µM (active) | inactive | – | inactive | inactive | inactive | inactive | inactive | – | inactive | inactive | inactive
C#CCN[C@@H]1CCc2ccccc21 | inactive | inactive | – | inactive | inactive | inactive | inactive | inactive | inactive | inactive | inactive | inactive | inactive
CC(=O)Oc1ccccc1C(=O)Nc1ncc([N+](=O)[O-])s1 | inactive and 13 µM (active) | inactive | – | 13.6 µM (active) | 8.55 µM (active) | 28 µM (active) and 19.5 µM (active) | 10.8 µM (active) and 15 µM (active) | – | 27 µM (active) | – | inactive | 42.9 µM (active) and 21.1 µM (active) | 42.9 µM (active)
CC(=O)CC(c1ccccc1)c1c(O)c2ccccc2oc1=O (centres undefined) | inactive | inactive | inactive | – | inactive | inactive | inactive | inactive | inactive | – | inactive | inactive | inactive
Cc1cccc(Nc2ccncc2S(=O)(=O)NC(=O)NC(C)C)c1 | inactive | inactive | inactive | – | inactive | inactive | inactive | inactive | inactive | inactive | inactive | inactive | inactive
COc1cc(NS(=O)(=O)c2ccc(N)cc2)nc(OC)n1 | inactive | inactive | inactive | – | inactive | inactive | inactive | inactive | inactive | inactive | inactive | inactive | inactive
CN(CCOc1ccc(CC2SC(=O)NC2=O)cc1)c1ccccn1 (centres undefined) | inactive | inactive | inactive | – | inactive | inactive | inactive | inactive | inactive | – | inactive | inactive | inactive
O=c1cc(O)c(Cl)c[nH]1 | inactive | inactive | inactive | – | inactive | inactive | inactive | inactive | inactive | – | inactive | – | –
CC(C(=O)O)c1ccc2c(c1)CC(=O)c1ccccc1S2 (centres undefined) | inactive | inactive | inactive | – | inactive | – | inactive | inactive | inactive | – | – | – | –
CCOC(=O)c1ccc(OC(=O)CCCCCN=C(N)N)cc1 | inactive | inactive | inactive | – | inactive | inactive | inactive | inactive | inactive | inactive | inactive | inactive | inactive
O=C(N[C@H](CO)[C@H](O)c1ccc([N+](=O)[O-])cc1)C(Cl)Cl | inactive | inactive | – | inactive | inactive | inactive | inactive | inactive | inactive | inactive | – | inactive | inactive
CC(N)C12CC3CC(CC(C3)C1)C2 (centres undefined) | inactive | inactive | – | inactive | inactive | inactive | inactive | inactive | inactive | inactive | inactive | inactive | inactive
NNC(=O)c1ccncc1 | inactive | inactive | – | inactive | inactive | inactive | inactive | inactive | inactive | inactive | inactive | inactive | inactive
